# PubChem BioAssay (NCI)
# Compounds without any hit were thinned out: in the full panel of roughly 83,000, 20% have a hit.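 A percent growth of 40 corresponds to 60% growth inhibition; 0 means no net growth; -100 means all cells died. Active threshold: below 10.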 Values without a mark were called inactive. The source made the active and inactive calls.
# How the values were obtained:
# Assay in all cases: NCI-60 one-dose screen, 48 h (100 = growth as untreated, 0 = no growth, -100 = all killed)
# Details in all cases: 10 µM
# NCI-H23 lung = tested on: NCI-H23 lung
# NCI-H226 lung = tested on: NCI-H226 lung
# NCI-H322M lung = tested on: NCI-H322M lung
# HOP-62 NSCLC = tested on: HOP-62 NSCLC
# NCI-H460 lung = tested on: NCI-H460 lung
# NCI-H522 lung = tested on: NCI-H522 lung
# A549/ATCC NSCLC = tested on: A549/ATCC NSCLC
# 786-0 renal = tested on: 786-0 renal
# COLO 205 colon = tested on: COLO 205 colon
# DU-145 prostate = tested on: DU-145 prostate
# K-562 leukemia = tested on: K-562 leukemia
# MDA-MB-231 breast = tested on: MDA-MB-231 breast
# RXF 393 renal = tested on: RXF 393 renal
# SF-268 CNS = tested on: SF-268 CNS
# SF-295 CNS = tested on: SF-295 CNS
# SF-539 CNS = tested on: SF-539 CNS
# UACC-257 melanoma = tested on: UACC-257 melanoma
# M14 melanoma = tested on: M14 melanoma
# HCT-15 colon = tested on: HCT-15 colon
SMILES,growth (NCI-H23 lung),growth (NCI-H226 lung),growth (NCI-H322M lung),growth (HOP-62 NSCLC),growth (NCI-H460 lung),growth (NCI-H522 lung),growth (A549/ATCC NSCLC),growth (786-0 renal),growth (COLO 205 colon),growth (DU-145 prostate),growth (K-562 leukemia),growth (MDA-MB-231 breast),growth (RXF 393 renal),growth (SF-268 CNS),growth (SF-295 CNS),growth (SF-539 CNS),growth (UACC-257 melanoma),growth (M14 melanoma),growth (HCT-15 colon)
c1ccc2c(c1)oc1c3c(ccc12)NCCC3,86%,90.9%,91.8%,97.6%,99%,80.9%,90.3%,90.5%,114%,103%,98.4%,90.2%,107%,96.1%,118%,93.4%,95.4%,109%,81.1%
COc1ccc2c(c1)C(=O)c1c-2c(OCCN(C)C)nc2ccccc12,41.5%,45.5%,-5.17% (active),30.8%,2.29% (active),21.2%,14%,33.7%,23.4%,27%,10.2%,67.8%,49%,26.6%,18%,45.9%,36.2%,30%,20.5%
C=C(C(=O)c1ccccc1)C(NC(C)(C)C)c1ccccc1 (configuration not stated),31.9%,67.9%,98.6%,47.5%,26.9%,-83.9% (active),43.2%,23.1%,-77% (active),20.6%,4.27% (active),-11.3% (active),-56.1% (active),7.85% (active),110%,-24.1% (active),-15.3% (active),-33.6% (active),-48.7% (active)
CSc1cc(SC)ncn1,120%,107%,105%,108%,119%,100%,105%,103%,104%,115%,96.6%,95.7%,124%,112%,102%,98.1%,104%,112%,98.2%
Clc1ccccc1N=Cc1ccc2c(c1)OCO2,108%,105%,110%,110%,116%,80.3%,98.2%,104%,109%,112%,87.1%,94.4%,106%,107%,102%,112%,104%,103%,100%
CCN1CCC(CCOC)(CN2c3ccccc3Sc3ccc(Cl)cc32)C1 (configuration not stated),63.5%,73.9%,65.7%,58.3%,24.1%,65.1%,61.1%,48.7%,40%,69.5%,-15.2% (active),35%,37.3%,63.3%,72.4%,78%,24.6%,-65.9% (active),49.1%
CCN(CC)CCOc1nc2ccc(OC)cc2c2c1-c1ccc(OC)cc1C2=O,-30.5% (active),16.5%,-13.2% (active),6.96% (active),-75.4% (active),-89.2% (active),-67.2% (active),26%,15.3%,-70.3% (active),-43.5% (active),20.5%,4.4% (active),17.3%,-2.73% (active),28.8%,-52.8% (active),-83.3% (active),-59.4% (active)
COc1ccc2c(c1)sc1nc(-c3ccccc3)c(-c3ccc(O)c(OC)c3)n12,88.2%,94.1%,89.7%,79.1%,69.8%,76.4%,64.2%,84.9%,71.4%,107%,30.7%,90.7%,104%,88.7%,81.2%,86.9%,83.8%,38.1%,47.1%
CCCCCCCCCCCCCC[n+]1ccc(C(N)=O)cc1,16.7%,-7.94% (active),58.8%,10.5%,0.582% (active),-21.7% (active),33.6%,-12.1% (active),-100% (active),22.8%,9.07% (active),-35.3% (active),-52.4% (active),-12.5% (active),-27.8% (active),-3.7% (active),9.72% (active),-45.1% (active),62.6%
Cc1ncc(-c2ccoc2)c(NC2CCCCCC2)n1,97.9%,103%,80.7%,102%,106%,82.8%,101%,99.2%,106%,110%,106%,108%,113%,98.9%,102%,110%,96.4%,101%,103%
Cn1c(C(N)=O)cc2c1-c1nc(Nc3ccccc3)ncc1CCC2,52%,38.1%,46.6%,38.8%,37.6%,33.5%,31.1%,49.9%,59.8%,55.5%,49.8%,38.1%,3.67% (active),47.8%,60.6%,35.5%,74.3%,45.5%,34.6%
O=C(O)C(SC(C(=O)O)c1ccccc1)c1ccccc1 (configuration not stated),99.8%,95.9%,118%,107%,110%,108%,103%,103%,113%,104%,98.6%,115%,106%,106%,115%,115%,104%,109%,99.8%
CCN1CCC2(CC1)OC(c1ccccc1)C(c1ccccc1)O2 (configuration not stated),106%,96.6%,133%,114%,118%,116%,105%,92.7%,106%,115%,88.2%,122%,109%,108%,111%,116%,116%,112%,106%
COc1ccc2c(c1)sc1nc(-c3ccccc3)c(-c3cccnc3)n12,88.4%,103%,113%,125%,102%,-22.7% (active),94.1%,96.9%,128%,107%,82%,107%,103%,111%,97%,102%,100%,97.7%,84.6%
O=C1OCC2=C1C(c1cccc(Cl)c1)c1cc3c(cc1N2CCO)OCCO3 (configuration not stated),19.6%,-5.85% (active),35.3%,26.7%,0.852% (active),-22.4% (active),13.8%,23.7%,-26.9% (active),-35.6% (active),17.5%,-3.22% (active),33.9%,23.1%,-16.5% (active),-3.57% (active),44.6%,12.9%,8.81% (active)
COc1ccc(/C=C/C(=O)Nc2ccc(-c3nc4ccc(F)cc4s3)cc2)cc1,86.3%,72.3%,104%,109%,99.1%,85.5%,94%,80.6%,110%,118%,79.6%,97%,101%,112%,95.5%,111%,94.9%,102%,105%
O=C1OCC2=C1C(c1cccc(Br)c1)c1cc3c(cc1N2CCO)CCC3 (configuration not stated),21.1%,-15.7% (active),36.8%,28.4%,-6.92% (active),-31.4% (active),12.5%,19.1%,-29.1% (active),-28.9% (active),19.4%,-13% (active),29.5%,14.4%,-9.25% (active),-1.5% (active),–,12.8%,8.3% (active)
